Here are results for ten compounds from PubChem BioAssay (NCI).

Assay [1] is described as follows: NCI Yeast Anticancer Drug Screen. Data for the rad50 strain (AID 155).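 Also: 0% = growth of vehicle-only cultures of the same strain.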 The note with it: S. cerevisiae rad50 strain growth inhibition, hits give high values. In short, it runs like this: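 Relative growth inhibition (compound vs vehicle) was measured in yeast with a defined repair-gene alteration.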
Assay [2] is described as follows: NCI Yeast Anticancer Drug Screen. Data for the mec2-1 strain (AID 157). The note with it: S. cerevisiae mec2-1 strain, hits give high values. In short, it runs like this: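 Growth inhibition is read against vehicle-treated controls after compound exposure of the mec2-1 yeast strain, which is defective in DNA damage repair or cell cycle control.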
The nature of assay [3]: NCI Yeast Anticancer Drug Screen. Data for the sgs1 mgt1 strain (AID 161).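 Also: 0% = growth of cultures given vehicle only.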 The settings on record: S. cerevisiae sgs1 mgt1 strain, hits give high values. In short, it runs like this:
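Compounds are added to genetically altered yeast, and growth is compared with cultures given vehicle alone to give percent inhibition.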

The nature of assay [4]: NCI Yeast Anticancer Drug Screen. Data for the cln2 rad14 strain (AID 165).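 Also: 0% = growth equal to vehicle treated cultures.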 The note with it: S. cerevisiae cln2 rad14 strain, hits give high values. In short, it runs like this: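 Growth inhibition, relative to vehicle-treated controls, is the read-out. The test organism is a yeast strain with defined genetic alterations, cln2 rad14.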
A short description of assay [5]: NCI Yeast Anticancer Drug Screen. Data for the bub3 strain (AID 167). The settings on record: S. cerevisiae bub3 mutant strain, hits give high values. An outline of the steps: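 Screening used yeast with an engineered genetic alteration affecting cell cycle control. Compound-exposed cultures were compared with vehicle cultures, and reduced growth was taken as inhibition.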

Assay [6] can be described thus: NCI Yeast Anticancer Drug Screen. Data for the mlh1 rad18 strain (AID 175). The settings on record: S. cerevisiae mlh1 rad18 strain growth inhibition, hits give high values. In short, it runs like this:
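Cells of a genetically altered yeast strain, deficient in DNA damage repair, were treated with compound. Their growth was then compared with that of vehicle-treated cultures to give inhibition.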

[7] abbreviates: at 5.0 µM (retest, dose inferred, filed as 0.5).
Where [8] appears, read: at 50.0 µM (retest, dose inferred, filed as 5.0).

The panel holds about 79,000 compounds, 15% with a hit somewhere; the sample as a whole holds those more often. Values without a mark were called inactive. Active and inactive are the calls of the source. Rule as the data show it: active = growth inhibition above about 70%; inactive = the rest.

Regarding `O=[N+]([O-])c1ccc(N/N=C/c2cccnc2)cc1`, the growth inhibition in assay [1] (setting [7]) was 20%; in assay [1] (setting [8]) it was 49%; in assay [1] (at 50.0 µM) it was 66.4%; in assay [2] (setting [7]), -5%; in assay [2] (setting [8]), 6%; in assay [2] (at 50.0 µM), -12.1%. Further, the growth inhibition in assay [3] (setting [7]) was 1%; in assay [3] (setting [8]) it was 26%; in assay [3] (at 50.0 µM), 60.1%; in assay [4] (setting [7]) it was 3%; in assay [4] (setting [8]) it was 15%; in assay [4] (at 50.0 µM), -0.05%. Further, the growth inhibition in assay [5] (setting [7]) was 3%; in assay [5] (setting [8]), 44%; in assay [5] (at 50.0 µM), 29.4%; in assay [6] (setting [7]), 9%; in assay [6] (setting [8]) it was 26%; in assay [6] (at 50.0 µM), 45.5%.

Consider `Cc1ccc(NC(=S)SCc2ccc(Cl)cc2)cc1Br`, for which the growth inhibition in assay [1] (setting [7]) is 48%; in assay [1] (setting [8]) it was 99% (active); in assay [1] (at 50.0 µM), 90.5% (active); in assay [2] (setting [7]), 25%; in assay [2] (setting [8]) it was 99% (active); in assay [2] (at 50.0 µM), 93.2% (active). Besides, the growth inhibition in assay [3] (setting [7]) is 64%; in assay [3] (setting [8]), 100% (active); in assay [3] (at 50.0 µM) it was 91% (active); in assay [4] (setting [7]) it was 48%; in assay [4] (setting [8]) it was 99% (active); in assay [4] (at 50.0 µM), 89.9% (active). Besides, the growth inhibition is 65% in assay [5] (setting [7]); 99% (active) in assay [5] (setting [8]); 92.3% (active) in assay [5] (at 50.0 µM); 38% in assay [6] (setting [7]); 99% (active) in assay [6] (setting [8]); 90.8% (active) in assay [6] (at 50.0 µM).

With `CCCCCc1cc(C(=O)OC/C(C)=N/O)c2ccccc2n1`, the growth inhibition in assay [1] (setting [7]) is -5%; in assay [1] (setting [8]), 90% (active); in assay [1] (at 50.0 µM) it was 97.2% (active); in assay [2] (setting [7]), -9%; in assay [2] (setting [8]), 95% (active); in assay [2] (at 50.0 µM), 97.5% (active). Besides, the growth inhibition in assay [3] (setting [7]) is -6%; in assay [3] (setting [8]), 91% (active); in assay [3] (at 50.0 µM), 96.5% (active); in assay [4] (setting [7]) it was -5%; in assay [4] (setting [8]) it was 92% (active); in assay [4] (at 50.0 µM), 83.2% (active). In addition, the growth inhibition is -6% in assay [5] (setting [7]); 93% (active) in assay [5] (setting [8]); 97.8% (active) in assay [5] (at 50.0 µM); -6% in assay [6] (setting [7]); 93% (active) in assay [6] (setting [8]); 97.4% (active) in assay [6] (at 50.0 µM).

With `[Cu+2].[NH-]c1ccccc1O.[NH-]c1ccccc1[OH2+]`, the growth inhibition was 7% in assay [1] (setting [7]); 69% in assay [1] (setting [8]); 50.6% in assay [1] (at 50.0 µM); 20% in assay [2] (setting [7]); 80% (active) in assay [2] (setting [8]); 46.6% in assay [2] (at 50.0 µM). Also, the growth inhibition in assay [3] (setting [7]) was 15%; in assay [3] (setting [8]), 67%; in assay [3] (at 50.0 µM), 60.4%; in assay [4] (setting [7]) it was 11%; in assay [4] (setting [8]), 59%; in assay [4] (at 50.0 µM), 35.8%. Further, the growth inhibition in assay [5] (setting [7]) is 45%; in assay [5] (setting [8]) it was 67%; in assay [5] (at 50.0 µM) it was 75.8% (active); in assay [6] (setting [7]), 28%; in assay [6] (setting [8]), 82% (active); in assay [6] (at 50.0 µM), 75.6% (active).

In the case of `CCN1C(Cl)=NS(=O)(=O)c2ccccc21`, the growth inhibition in assay [1] (setting [7]) was 17%; in assay [1] (setting [8]), 36%; in assay [1] (at 50.0 µM) it was -24.4%; in assay [2] (setting [7]), 24%; in assay [2] (setting [8]), 43%; in assay [2] (at 50.0 µM) it was -3.45%. The growth inhibition was 22% in assay [3] (setting [7]); 39% in assay [3] (setting [8]); -8.5% in assay [3] (at 50.0 µM); 19% in assay [4] (setting [7]); 32% in assay [4] (setting [8]); -4% in assay [4] (at 50.0 µM). The growth inhibition in assay [5] (setting [7]) is 19%; in assay [5] (setting [8]), 53%; in assay [5] (at 50.0 µM) it was -0.05%; in assay [6] (setting [7]), 25%; in assay [6] (setting [8]) it was 46%; in assay [6] (at 50.0 µM), 21.2%.

As for `COc1ccc(C(=O)C(CN2CCOCC2)CN2CCOCC2)cc1`, the growth inhibition is 11% in assay [1] (setting [7]); -10% in assay [1] (setting [8]); 96.2% (active) in assay [1] (at 50.0 µM); 20% in assay [2] (setting [7]); -6% in assay [2] (setting [8]); 97.2% (active) in assay [2] (at 50.0 µM). The growth inhibition was 23% in assay [3] (setting [7]); -6% in assay [3] (setting [8]); 97.7% (active) in assay [3] (at 50.0 µM); 11% in assay [4] (setting [7]); -11% in assay [4] (setting [8]); 92.3% (active) in assay [4] (at 50.0 µM). Further, the growth inhibition in assay [5] (setting [7]) is 10%; in assay [5] (setting [8]), -5%; in assay [5] (at 50.0 µM), 95.7% (active); in assay [6] (setting [7]) it was 18%; in assay [6] (setting [8]) it was -2%; in assay [6] (at 50.0 µM), 97.2% (active).

Turning to `Fc1cccc(C2SCc3nc4ccccc4n32)c1F` (stereo not given), the growth inhibition in assay [1] (setting [7]) is -4%; in assay [1] (setting [8]), 2%; in assay [1] (at 50.0 µM), 63.3%; in assay [2] (setting [7]), -5%; in assay [2] (setting [8]) it was 23%; in assay [2] (at 50.0 µM), 54.8%. Also, the growth inhibition is -3% in assay [3] (setting [7]); 28% in assay [3] (setting [8]); 76.2% (active) in assay [3] (at 50.0 µM); -12% in assay [4] (setting [7]); -7% in assay [4] (setting [8]); 40.2% in assay [4] (at 50.0 µM). In addition, the growth inhibition was -5% in assay [5] (setting [7]); 14% in assay [5] (setting [8]); 73.3% (active) in assay [5] (at 50.0 µM); -8% in assay [6] (setting [7]); 7% in assay [6] (setting [8]); 92% (active) in assay [6] (at 50.0 µM).

As to `O=C(N/C(=C\c1ccc2c(c1)OCO2)c1nc2ccccc2s1)c1ccccc1`, the growth inhibition is 19% in assay [1] (setting [7]); 98% (active) in assay [1] (setting [8]); 97% (active) in assay [1] (at 50.0 µM); 1% in assay [2] (setting [7]); 98% (active) in assay [2] (setting [8]); 97.9% (active) in assay [2] (at 50.0 µM). Moreover, the growth inhibition is 38% in assay [3] (setting [7]); 98% (active) in assay [3] (setting [8]); 98.1% (active) in assay [3] (at 50.0 µM); 10% in assay [4] (setting [7]); 97% (active) in assay [4] (setting [8]); 96.8% (active) in assay [4] (at 50.0 µM). Further, the growth inhibition in assay [5] (setting [7]) was 19%; in assay [5] (setting [8]), 98% (active); in assay [5] (at 50.0 µM), 96.8% (active); in assay [6] (setting [7]), 18%; in assay [6] (setting [8]), 97% (active); in assay [6] (at 50.0 µM), 97.5% (active).

With `O=C(C1=Cc2ccccc2OC1)N1CCN(c2cccc(Cl)c2)CC1`, the growth inhibition in assay [1] (setting [7]) is -1%; in assay [1] (setting [8]), 96% (active); in assay [1] (at 50.0 µM) it was 49.3%; in assay [2] (setting [7]) it was -6%; in assay [2] (setting [8]) it was 98% (active); in assay [2] (at 50.0 µM) it was 35.9%. For the same compound, the growth inhibition was 1% in assay [3] (setting [7]); 97% (active) in assay [3] (setting [8]); 72.2% (active) in assay [3] (at 50.0 µM); -6% in assay [4] (setting [7]); 97% (active) in assay [4] (setting [8]); 57.8% in assay [4] (at 50.0 µM). Also, the growth inhibition is 10% in assay [5] (setting [7]); 97% (active) in assay [5] (setting [8]); 89.5% (active) in assay [5] (at 50.0 µM); -12% in assay [6] (setting [7]); 97% (active) in assay [6] (setting [8]); 71.2% (active) in assay [6] (at 50.0 µM).

With `CN(C)c1cc[c]([Sn]([c]2ccc(N(C)C)cc2)([c]2ccc(N(C)C)cc2)[c]2ccc(N(C)C)cc2)cc1`, the growth inhibition in assay [1] (setting [7]) was 0%; in assay [1] (setting [8]), 0%; in assay [1] (at 50.0 µM), 72.5% (active); in assay [2] (setting [7]) it was 4%; in assay [2] (setting [8]), 4%; in assay [2] (at 50.0 µM) it was 34.1%. In addition, the growth inhibition in assay [3] (setting [7]) was -9%; in assay [3] (setting [8]) it was -9%; in assay [3] (at 50.0 µM) it was 37%; in assay [4] (setting [7]), -12%; in assay [4] (setting [8]), -12%; in assay [4] (at 50.0 µM), 34.4%. The growth inhibition was -12% in assay [5] (setting [7]); -12% in assay [5] (setting [8]); 49.4% in assay [5] (at 50.0 µM); -18% in assay [6] (setting [7]); -18% in assay [6] (setting [8]); 78.8% (active) in assay [6] (at 50.0 µM).
